From PubChem BioAssay (EPA / NIEHS)
Inconclusive results are not listed. The source made the active and inactive calls. The calls were made as follows, unless noted: active = hit-call score of the fitted dose curve at least 0.9, where 1 is the maximum; inconclusive = response in the unintended direction; inactive = score below 0.9.

Columns and labels:
[1] = IUF_NPC2-5_cytotoxicity_72hr: Cytotoxicity Assessment at 72 hours in the Leibniz Research Institute for Environmental Medicine (IUF) Neural Progenitor Cell Migration and Differentiation Assay for Cytotoxicity (NPC2-5) (AID 2284306);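 also: LDH release into supernatant measured by resorufin fluorescence marking membrane damage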
How it was run: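 Membrane integrity loss was scored from fluorescence (RFU) of resorufin generated by LDH in culture supernatant, 72 h after dosing. Differentiating human progenitor spheres received seven serial compound concentrations alongside a solvent control.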

[2] = IUF_NPC2-5_cytotoxicity_120hr: Cytotoxicity Assessment at 120 hours in the Leibniz Research Institute for Environmental Medicine (IUF) Neural Progenitor Cell Migration and Differentiation Assay (NPC2-5) (AID 2284307)
How it was run: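 Human fetal neural progenitor spheres (0.3 mm, GW 16-19 cortex) were plated on poly-D-lysine/laminin in N2 differentiation medium and exposed for 120 h, with half-medium refresh at day 3. LDH release into supernatant was read by resorufin fluorescence.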

[3] = IUF_NPC2-5_cell_number_120hr: Cell Number Assessment at 120 hours in the Leibniz Research Institute for Environmental Medicine (IUF) Neural Progenitor Cell Migration and Differentiation Assay (NPC2-5) (AID 2284308; active = hit-call score of the fitted dose curve at least 0.9, where 1 is the maximum; inactive = score below 0.9;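 also: count of Hoechst-stained nuclei in migration zone around plated human neural progenitor spheres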)
How it was run: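 Primary human fetal neural progenitor spheres (GW 16-19, 0.3 mm) plated on poly-D-lysine/laminin in N2 differentiation medium, exposed from day 0 for 120 h with half-medium refresh at day 3; Hoechst-positive nuclei counted in migration area versus DMSO control.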

[4] = IUF_NPC2-5_viability_120hr: Viability Assessment at 120 hours in the Leibniz Research Institute for Environmental Medicine (IUF) Neural Progenitor Cell Migration and Differentiation Assay (NPC2-5) (AID 2284312; active = hit-call score of the fitted dose curve at least 0.9, where 1 is the maximum; inactive = score below 0.9)
How it was run: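 Alamar blue resorufin fluorescence read after 5 days of differentiation, with compound present from day 0 and replenished at day 3. Primary hNPC spheres on laminin-coated plates, 37C; seven concentrations plus solvent control, fitted against DMSO.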

[5] = TAMU_PeakParms_SingleDonor1434_Asystole: Texas A&M University (TAMU) 1.5-hr Human Induced Pluripotent Stem Cell (iPSC)-derived Cardiomyocytes Calcium (Ca+2) Flux Assay for Cardiotoxicity: Asystole (quiescence of beating) (AID 2284328)
How it was run: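 Average Ca2+-flux peak frequency (beats/s) was recorded in single-donor iPSC-derived cardiomyocytes after 90 min exposure (0.2–100 uM final, 0.5% DMSO). Asystole POD set as EC95 against DMSO, no preprocessing.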

[6] = CCTE_Deisenroth_DEVTOX-GLR_legacy_CellCount: (Legacy) Viability Assessment in CCTE's DevTox GLR-Endo Assay, Deisenroth Lab (AID 2284331; active = hit-call score of the fitted dose curve at least 0.9, where 1 is the maximum; inactive = score below 0.9); settings: actives raise or lower the signal
How it was run: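 Human pluripotent RUES2-GLR cells differentiated 48 h with two 24-h-interval exposures, 10-point 1 nM–200 uM series, 0.2% DMSO. Fixed nuclei counted by high-content imaging (5 fields/well); bidirectional fit vs DMSO, n≥4.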

[7] = IUF_NPC1_cytotoxicity_72hr: Cytotoxicity Assessment at 72 hours in the Leibniz Research Institute for Environmental Medicine (IUF) Neural Progenitor Cell Proliferation Assay (NPC1) (AID 2284332);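 also: rising LDH signal means more cytotoxicity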
How it was run: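 Human fetal neural progenitor spheres (0.3 mm) in EGF/FGF proliferation medium, 37C, exposed 72 h without renewal. LDH release in supernatant read by resorufin fluorescence; gain of signal scored relative to dynamic range.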

[8] = tested on: SRY-box transcription factor 17 (SOX17) Protein Expression, Deisenroth Lab, SOX17 (gene 64321); experiment: CCTE_Deisenroth_DEVTOX-GLR_legacy_Sox17: (Legacy) CCTE's DevTox GLR-Endo Assay Evaluation of SRY-box transcription factor 17 (SOX17) Protein Expression, Deisenroth Lab (AID 2284341; active = hit-call score of the fitted dose curve at least 0.9, where 1 is the maximum; inactive = score below 0.9); settings: actives raise or lower the signal
How it was run: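 RUES2-GLR human pluripotent cells differentiated toward endoderm for 48 h, dosed twice at 24 h intervals (1 nM–200 uM, 10 points). Imaging gives % SOX17+ cells (intensity >5x BMAD above pluripotent control median); bidirectional fit versus 0.2% DMSO.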

[9] = CCTE_Mundy_HCI_iCellGluta_NOG_NeuriteLength: CCTE's Neurite Outgrowth Assay in iCellGluta cells for Neurite Length, Mundy Lab (AID 2284318)
How it was run: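 Automated high-content imaging of betaIII-tubulin (Alexa Fluor-488) and Hoechst-stained cells gave neurite length, normalized to the DMSO baseline.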

[10] = CCTE_Mundy_HCI_iCellGluta_NOG_NeuronCount: CCTE's Neurite Outgrowth Assay in iCellGluta cells for Neuron Count, Mundy Lab (AID 2284340);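 also: cells fixed about 48 h after compound addition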
How it was run: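 Neuron count read by automated high-content imaging of Hoechst 33342 and betaIII-tubulin/Alexa Fluor-488 labelling in human iPSC glutamatergic neurons. Activity fitted relative to DMSO.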

IYD (gene 389434) = experiment: CCTE_GLTED_hIYD: CCTE's human Iodotyrosine Deiodinase (xIYD) Inhibition Assay, Great Lakes Toxicology and Ecology Division (GLTED) Lab (AID 2284317);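 also: cell-free human IYD enzyme made in baculovirus insect cells; iodide freed from monoiodotyrosine measured by cerium arsenite color change at 420 nm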
How it was run: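 hIYD: baculovirus-expressed human IYD deiodinated monoiodotyrosine for 3 h with test chemical; free iodide was measured by Sandell-Kolthoff absorbance at 420 nm and normalized to MNT and DMSO/NaOH controls.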

[11] = CCTE_Deisenroth_5AR_NBTE_donor: CCTE's 5alpha-reductase NanoBRET Target Engagement Assay […], Deisenroth Lab (AID 2284319; active = hit-call score of the fitted dose curve at least 0.9, where 1 is the maximum; inactive = score below 0.9); settings: actives raise or lower the signal
How it was run: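 HEK293T cells transiently expressing SRD5A2-NanoLuc, exposed 5 h to chemicals (8 points, 10 nM - 29.9 uM), with testosterone tracer for the final 2 h. Donor luminescence at 460 nm read after Nano-Glo substrate plus extracellular NanoLuc inhibitor; bidirectional fit versus DMSO.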

[12] = CCTE_Deisenroth_5AR_NBTE_acceptor: CCTE's 5alpha-reductase NanoBRET Target Engagement Assay - Autofluorescence Screen, Deisenroth Lab (AID 2284321; active = hit-call score of the fitted dose curve at least 0.9, where 1 is the maximum; inactive = score below 0.9;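 also: compound fluorescence in the acceptor channel under 460 nm excitation flags autofluorescence artifacts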); settings: actives raise or lower the signal
How it was run: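 HEK293T cell-based NanoBRET assay read 5 h after dosing; this acceptor channel serves as an autofluorescence artifact screen. Chemicals at nominal 100 uM were scanned in three independent runs (n=3), excitation 460 nm. Fitting was bidirectional versus DMSO baseline.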

SRD5A2 (gene 6716) = experiment: CCTE_Deisenroth_5AR_NBTE_ratio: CCTE's 5alpha-reductase NanoBRET Target Engagement Assay - Ratio, Deisenroth Lab (AID 2284322; active = hit-call score of the fitted dose curve at least 0.9, where 1 is the maximum; inactive = score below 0.9); settings: actives raise or lower the signal
How it was run: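 HEK293T transiently expressing SRD5A2-NanoLuc; cells exposed to chemical (8-point, 10 nM - 29.9 uM) for 5 h total, testosterone tracer added for final 2 h. NanoBRET acceptor/donor ratio (650/460 nm), bidirectional fit vs DMSO.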

TTR (gene 7276) = experiment: CCTE_GLTED_hTTR_0.5uM: CCTE's human Transthyretin (hTTR) Inhibition Assay, with 0.5uM TTR, Great Lakes Toxicology and Ecology Division (GLTED) Lab (AID 2284320; active = hit-call score of the fitted dose curve at least 0.9, where 1 is the maximum; inactive = score below 0.9)
How it was run: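 Cell-free displacement assay in which human TTR at 0.5 uM was incubated with test chemical for 2 h. Displacement of the ANSA probe was read by fluorescence at 380 nm excitation/475 nm emission. Loss of signal was fitted in the positive direction versus DMSO.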

[13] = VALA_TUBHUV_Agonist_CellCount: Viability Assessment in the VALA Sciences human Umbilical Vein Endothelial Tubule Formation (TUBHUV) Agonism Assay (AID 2284309)
How it was run: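 HUVEC co-cultured 1:3 with HDF for 3 days in 10 ng/ml VEGF, then compounds added in VEGF medium for a further 3 days (72 h). Nuclear-stain/CD31 imaging cell count. Positive-direction fit versus 0.1% DMSO vehicle.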

[14] = VALA_TUBIPS_Antagonist_TubuleLength: VALA Sciences human iPS-derived Endothelial Tubule Formation (TUBIPS) Antagonist Assay (AID 2284313)
How it was run: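 Cells grown 3 days with 10 ng/ml VEGF, then exposed to compounds in VEGF medium for another 3 days. After fixation, nuclear stain and CD31 immunofluorescence imaging gave mean total tubule length against 0.1% DMSO; suramin (100 uM) inhibition control.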

[15] = VALA_TUBHUV_Antagonist_TubuleLength: VALA Sciences human Umbilical Vein Endothelial Tubule Formation (TUBHUV) Antagonism Assay (AID 2284325)
How it was run: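 HUVEC–HDF co-culture (1:3) pre-grown 3 days with 10 ng/ml VEGF, then 3 days with compound plus VEGF. Fixed, nuclear and CD31 stained; total tubule length by imaging versus 0.1% DMSO; suramin 100 uM positive control.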

[16] = VALA_TUBIPS_Antagonist_CellCount: Viability Assessment in the VALA Sciences human iPS-derived Endothelial Tubule Formation (TUBIPS) Antagonism Assay (AID 2284335)
[17] = VALA_MIGHUV1_ScratchOnly_WoundArea: VALA Sciences human Umbilical Vein Endothelial Cell Migration (MIGHUV) Assay, Area of Scratch Wound Inhibited Recovery (AID 2284336)
How it was run: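 HUVEC monolayers (9000 cells/well) were scratched after 24 h, dosed within 30 min (six concentrations, triplicate, 0.1% DMSO), allowed 24 h recovery, then fixed. Hoechst-stained nuclei in the wound imaged; cytochalasin D as reference.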

Question: For `C=CC(N)=O`, which outcome [1] is on record?
Answer: inactive

Question: And the outcome [2]?
Answer: inactive

Question: What about the outcome [3] of the same compound?
Answer: inactive

Question: And the outcome [4]?
Answer: inactive

Question: What about the outcome [5] of the same compound?
Answer: inactive

Question: What about the outcome [6] of the same compound?
Answer: inactive

Question: What about the outcome [7] of the same compound?
Answer: inactive

Question: What about the outcome [8] of the same compound?
Answer: inactive

Question: With `CCOP(=S)(OCC)SCSC(C)(C)C` as the compound, how does the outcome [1] read?
Answer: inactive

Question: And the outcome [2]?
Answer: inactive

Question: And the outcome [3]?
Answer: inactive

Question: And the outcome [4]?
Answer: inactive

Question: What about the outcome [9] of the same compound?
Answer: inactive

Question: And the outcome [7]?
Answer: inactive

Question: What about the outcome [10] of the same compound?
Answer: inactive

Question: For `CCCCCCCCCc1ccc(O)cc1`, which AC50 (IYD (gene 389434)) is on record?
Answer: 24.1 µM (active)

Question: Which AC50 (IYD (gene 389434)) does the source give for `CCCCCCCCCC[N+](C)(C)CCCCCCCCCC` here?
Answer: 63.9 µM (active)

Question: And the AC50 [11]?
Answer: 5.89 µM (active)

Question: And the AC50 [12]?
Answer: 4.7 µM (active)

Question: And the AC50 (SRD5A2 (gene 6716))?
Answer: 10.3 µM (active)

Question: With `ClC1=C(Cl)[C@]2(Cl)[C@@H]3[C@@H]4C[C@@H]([C@H]5O[C@@H]45)[C@@H]3[C@@]1(Cl)C2(Cl)Cl` as the compound, how does the outcome [5] read?
Answer: inactive

Question: With `CC#Cc1cc(C)nc(Nc2ccccc2)n1` as the compound, how does the outcome (IYD (gene 389434)) read?
Answer: inactive

Question: Which results are given for `O=C(O)C(F)(F)C(F)(F)C(F)(F)C(F)(F)C(F)(F)C(F)(F)C(F)(F)C(F)(F)F`?
Answer: AC50 (IYD (gene 389434)): 91.2 µM (active); AC50 (TTR (gene 7276)): 0.435 µM (active)

Question: What does the source list for `CC1=C2C[C@H]3[C@@H](CC=C4C[C@@H](O)CC[C@@]43C)[C@@H]2CC[C@]12O[C@@H]1C[C@H](C)CN[C@H]1[C@H]2C`?
Answer: outcome [6]: inactive; outcome [8]: inactive

Question: Which outcome [1] does the source give for `O=S(=O)(O)C(F)(F)C(F)(F)C(F)(F)C(F)(F)F` here?
Answer: inactive

Question: And the outcome [2]?
Answer: inactive

Question: And the outcome [3]?
Answer: inactive

Question: What about the outcome [4] of the same compound?
Answer: inactive

Question: What about the outcome [9] of the same compound?
Answer: inactive

Question: What about the AC50 (TTR (gene 7276)) of the same compound?
Answer: 0.788 µM (active)

Question: What about the outcome [7] of the same compound?
Answer: inactive

Question: What about the outcome [10] of the same compound?
Answer: inactive

Question: What does the source list for `ClC(Cl)=C(c1ccc(Cl)cc1)c1ccc(Cl)cc1`?
Answer: outcome [11]: inactive; outcome [12]: inactive; outcome (SRD5A2 (gene 6716)): inactive

Question: With `Oc1ccc(C(c2ccc(O)cc2)(C(F)(F)F)C(F)(F)F)cc1` as the compound, how does the AC50 [13] read?
Answer: 65.5 µM (active)

Question: What about the outcome [14] of the same compound?
Answer: inactive

Question: What about the outcome [15] of the same compound?
Answer: inactive

Question: What about the outcome [16] of the same compound?
Answer: inactive

Question: And the outcome [17]?
Answer: inactive
